Common to all, as to assay: NCI-60 one-dose screen, 48 h (100 = growth as untreated, 0 = no growth, -100 = all killed)
Common to all, as to settings: 10 µM unless noted

In experiment [1] the test system is NCI-H23 lung.
Experiment [2] deals with NCI-H226 lung.
In experiment [3] the test system is NCI-H322M lung.
The subject of experiment [4] is HOP-62 NSCLC.
The subject of experiment [5] is NCI-H460 lung.
Experiment [6] relates to HOP-92 NSCLC.
In experiment [7] the test system is NCI-H522 lung.
Experiment [8] has as its system A549/ATCC NSCLC.
The subject of experiment [9] is 786-0 renal.
Experiment [10] concerns COLO 205 colon.
Experiment [11] deals with DU-145 prostate.
The subject of experiment [12] is K-562 leukemia.
The subject of experiment [13] is MALME-3M melanoma.
For experiment [14], the system named is MDA-MB-231 breast.
The test system of experiment [15] is RXF 393 renal.
Experiment [16] has as its system SF-268 CNS.
For experiment [17], the system named is SF-295 CNS.
Experiment [18] deals with SF-539 CNS.
The subject of experiment [19] is UACC-257 melanoma.
Experiment [20] relates to M14 melanoma.

The panel holds about 83,000 compounds, 20% with a hit somewhere; the sample as a whole holds those more often.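 Testing used 96-well plates and a 48-hour single-concentration exposure. Example: -40 means 40% of the starting cells died.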 A number with no mark means an inactive call. Active and inactive are the calls of the source. The calls were made as follows: active = growth percent below 10; inactive = the rest.

For `CC[C@H](C)[C@H](NC(=O)c1ccccn1)C(=O)N(C)[C@H](C[C@@H](OC(C)=O)c1nc(C(=O)N[C@@H](Cc2ccccc2)C[C@H](C)C(=O)OC)cs1)C(C)C`, the growth in [1] was 28.3%; in experiment [2], 25.4%; in experiment [3] it was 58.2%; in [4], 26.9%; in experiment [5], 9.13% (active); in experiment [6], 91.9%. Moreover, the growth in experiment [7] was -33.8% (active); in experiment [8], 32.2%; in experiment [9], 30.4%; in [10] it was -21.2% (active); in experiment [11] it was 6.32% (active); in experiment [12], 10.8%. For the same molecule, the growth was 53.8% in experiment [13]; 15.8% in experiment [14]; -11.2% (active) in experiment [15]; 32.3% in experiment [16]; 7.86% (active) in experiment [17]; -24% (active) in experiment [18]. For the same molecule, the growth is 69.8% in experiment [19] and 4.96% (active) in [20].

For `Fc1c[c-]c(-c2ccccn2)c(F)c1.[CH3-].[Pt+2].c1ccc([PH+](c2ccccc2)c2ccccn2)cc1`, the growth was 0.331% (active) in experiment [1]; -53.6% (active) in [2]; 19.4% in experiment [3]; 22.3% in experiment [4]; 3.22% (active) in experiment [5]; -25.6% (active) in experiment [6]. Further, the growth in experiment [7] was -37.9% (active); in experiment [8], 11.5%; in experiment [9], -1.65% (active); in experiment [10], -31.5% (active); in experiment [11], 15.9%; in [12] it was 4.86% (active). For the same molecule, the growth in [13] is -75.5% (active); in [14], -70.6% (active); in [15] it was -64.8% (active); in [16] it was 22.8%; in experiment [17], 5.67% (active); in experiment [18], -46.7% (active). Further, the growth in experiment [19] was 0.865% (active); in experiment [20], -30.4% (active).

Consider `CC12CCC3C(C=CC4=C(N)C(=O)CCC43C)C1CCC2=O` (stereo not given), for which the growth was 74.1% in experiment [1]; 96.3% in experiment [2]; 88.4% in experiment [3]; 112% in experiment [4]; 83.8% in [5]; 61.9% in experiment [6]. The growth was 76.6% in experiment [7]; 103% in experiment [8]; 89.3% in [9]; 121% in experiment [10]; 62.4% in experiment [11]; -26.9% (active) in experiment [12]. For the same molecule, the growth in [13] was 70.8%; in experiment [14] it was 101%; in experiment [15], 95.2%; in experiment [16] it was 89%; in [17] it was 105%; in experiment [18], 82.8%. The growth was 86.7% in experiment [19] and 79.5% in [20].

Regarding `CCCCC1(CCC)C(=O)NC(=S)NC1=O`, the growth in experiment [1] is 100%; in experiment [2] it was 106%; in experiment [3], 112%; in [4], 99.6%; in experiment [5], 108%; in experiment [6], 71.4%. The growth in experiment [7] is 81.7%; in experiment [8], 125%; in [9], 93.8%; in [10] it was 112%; in [11], 119%; in experiment [12] it was 121%. The growth in experiment [13] is 119%; in [14], 113%; in experiment [15] it was 195%; in [16], 107%; in experiment [17] it was 102%; in experiment [18] it was 94.9%. For the same molecule, the growth in [19] is 131%; in experiment [20] it was 106%.

On to `COC(=O)[C@@H](C)C[C@H](Cc1ccccc1)NC(=O)c1csc([C@@H](C[C@H](C(C)C)N(C)C(=O)[C@@H](NC(=O)[C@H]2CCCCN2C)C2CCCCC2)OC(C)=O)n1`, for which the growth in [1] is 16.1%; in [2], 20.5%; in experiment [3], 34.1%; in experiment [4], -19.8% (active); in experiment [5], 1.05% (active); in experiment [6], -13.2% (active). Further, the growth in experiment [7] was -32.1% (active); in [8], 11.4%; in experiment [9], 3.22% (active); in [10], -75.7% (active); in experiment [11], 6.23% (active); in [12], -0.636% (active). Moreover, the growth in experiment [13] is 56.9%; in experiment [14], -3.53% (active); in experiment [15], 65.5%; in experiment [16], 8.92% (active); in experiment [17], -3.03% (active); in experiment [18], -22.3% (active). Besides, the results for the growth in experiment [19] and in [20] were 48% and -35.1% (active), respectively.

On to `CCOc1ccccc1C(=O)OCC(Cl)(Cl)Cl`, for which the growth in experiment [1] was 102%; in experiment [2], 101%; in experiment [3] it was 102%; in experiment [4] it was 99.9%; in [5], 107%; in [6] it was 113%. For the same molecule, the growth in experiment [7] was 105%; in [8], 106%; in experiment [9], 99.6%; in experiment [10] it was 102%; in experiment [11] it was 99.8%; in experiment [12] it was 98.8%. For the same molecule, the growth is 109% in experiment [13]; 114% in experiment [14]; 109% in experiment [15]; 101% in experiment [16]; 105% in experiment [17]; 101% in [18]. Moreover, the results for the growth in experiment [19] and in experiment [20] were 112% and 103%, respectively.

Regarding `Nc1c(F)cc(-c2nc3cc(F)ccc3[se]2)cc1Br`, the growth in [1] is 17.4%; in [2] it was -16.3% (active); in experiment [3], 46.9%; in experiment [4] it was 39.8%; in [5], 3.18% (active); in experiment [6] it was 49.7%. Moreover, the growth in experiment [7] is 67.1%; in [8] it was 22.5%; in [9], 95.4%; in [10] it was 5.84% (active); in [11] it was 98.8%; in [12] it was 98.5%. The growth in [13] was 87%; in [14], 17.8%; in experiment [15], 74.8%; in experiment [16], 98.6%; in experiment [17] it was 74.5%; in experiment [18] it was 87.6%. Further, the growth in [19] is 85.4%; in experiment [20], 88%.

With `C[C@@H]1CCC2[C@@H](C)[C@H](OC(=O)CCC(=O)NCCNC(=O)Cc3cc(=O)oc4cc(N(C)C)ccc34)O[C@@H]3O[C@]4(C)CC[C@@H]1C23OO4` (stereo not given in full), the growth in [1] is 21.5%; in experiment [2] it was 65.3%; in experiment [3], 79.2%; in experiment [4] it was 82.8%; in experiment [5], 39.4%; in [6] it was 29.3%. In addition, the growth in [7] is -4.8% (active); in experiment [8], 51.4%; in experiment [9] it was 36.7%; in experiment [10], 47.6%; in experiment [11], 94%; in experiment [12] it was 13.6%. Besides, the growth in experiment [13] is 49.6%; in experiment [14] it was 77%; in experiment [15], 61.7%; in [16], 56.7%; in [17], 41.8%; in [18], 55.4%. The growth was 59.1% in [19] and 38.4% in experiment [20].

Values taken from PubChem BioAssay (NCI).
